Test results from PubChem BioAssay (NCATS).
Records with an inconclusive call do not appear. Where a call stands in place of a potency, no number is given. A number with no mark means an inactive call. The source made the active and inactive calls. Calls follow the shape of the dose curve; as a rule, active = well fitted inhibition curve with a large enough effect; inconclusive = small, poorly fitted or top-dose-only effect; inactive = flat fitted curve, though single readings scatter.

test system: MKL-1; test: qHTS assay to identify novel small-molecules to repurpose for Merkel cell carcinoma treatment (AID 1296009); conditions: MCC and control cell lines, CellTiter-Glo viability, 72 h; series mostly up to 46 µM; also: nearly all actives have a fitted effect of over 60% in size
From the text: MCC is a rare and aggressive neuroendocrine skin cancer with limited treatment options. Approximately 80% of MCCs have the Merkel cell polyomavirus (MCPyV) DNA integrated into the host genome (virus-positive: VP-MCC) and viral oncogenes drive oncogenesis. The remaining MCCs are virus-negative (VN-MCC) and are caused by UV mutagenesis. To identify novel treatments for VP-MCC and/or VN-MCC we screened three VP-MCC cell lines (WAGA, MKL-1, MKL-2), three VN-MCC cell lines (MCC-13, MCC-26, UISO), and four immortalized, non-transformed control cell lines (HaCaT, HEK293T, CRL7250, NIH-3T3) against ~2,400 compounds in the NCGC Pharmaceutical Collection (NPC) and ~1,900 compounds in the Mechanism Interrogation PlatE (MiPE). Using cell viability as a readout (CellTiter-Glo assay) we found both overlapping and distinct drugs that can be repurposed for the treatment of VP-MCC and VN-MCC.
A high-throughput screen was conducted in 1536-well white flat bottom plates (Corning) on a Kalypsys robotic system. Cell lines WAGA, MKL-1, MKL-2, MCC-13, MCC-26, UISO, HaCaT, HEK293T, CRL7250, and NIH-3T3 were screened against 2 small molecule annotated drug libraries NPC and MIPE in dose response (8 and 11 pt. respectively) measuring cell viability after 72 hours of incubation. […] A 1,536 pintool (Kalypsys) was used to transfer 23 nL of compound in DMSO to the 1,536-well assay plates. After 72 hr incubation at 37 degree celsius, 2.5 uL of CellTiter-Glo (Promega) was dispensed into each well using a BiorapTR. Plates were incubated at room temperature for 10 min, transferred to a ViewLux (PerkinElmer) and the luminescence was recorded using an exposure time of 2 seconds. Relative luminescence units (RLUs) were normalized to in-plate controls (no cells as a positive (cytotoxicity) control, DMSO as negative control) and the normalized data was processed using NCATS in-house software.

Row | SMILES | Potency | activity change, negative = cytotoxicity
1 | CN(C)CCN(Cc1cccs1)c1ccccn1 | inactive | 
2 | Cc1cc(C)c(/C=C2\C(=O)Nc3ccccc32)[nH]1 | inactive | 
3 | c1ccc2c(c1)CCCC2C1=NCCN1 (stereo not given) | inactive | 
4 | CSc1ccc(C(=O)c2[nH]c(=O)[nH]c2C)cc1 | inactive | 
5 | CO[C@@]1(NC(=O)CSCC#N)C(=O)N2C(C(=O)O)=C(CSc3nnnn3C)CS[C@@H]21 | inactive | 
6 | OCCN1CCN(CCCN2c3ccccc3C=Cc3ccccc32)CC1 | inactive | 
7 | CC(=O)Oc1cc(C(C)C)c(OCCN(C)C)cc1C | inactive | 
8 | NC(Cc1ccc(Cl)cc1)C(=O)O (stereo not given) |  | 8.15% [at 0.597 µM]
9 | Cc1nc2ccccn2c(=O)c1CCN1CCC(C(=O)c2ccc(F)cc2)CC1 | inactive | 
10 | CCn1nc(C(=O)O)c(=O)c2cc3c(cc21)OCO3 | inactive | 
11 | Cc1ccc(/C(=C\CN2CCCC2)c2ccccn2)cc1 | inactive | 
12 | CCN(CC)CCNC(=O)c1ccc(NC(C)=O)cc1 | inactive | 
13 | Cc1nc2sccn2c(=O)c1CCN1CCC(=C(c2ccc(F)cc2)c2ccc(F)cc2)CC1 | inactive | 
14 | Nc1c2c(nc3ccccc13)CCCC2O (stereo not given) | inactive | 
15 | O=C(CCCN1CCC(O)(c2cccc(C(F)(F)F)c2)CC1)c1ccc(F)cc1 | inactive | 
16 | CNC1(C)C2CCC(C2)C1(C)C (stereo not given) | inactive | 
17 | CCCOc1ccccc1-c1nc2n[nH]nc2c(=O)[nH]1 | inactive | 
18 | NS(=O)(=O)c1cc2c(cc1Cl)NC(C1CC3C=CC1C3)NS2(=O)=O (stereo not given) | inactive | 
19 | C#CCN(C)CCCOc1ccc(Cl)cc1Cl | inactive | 
20 | C[C@@H](O)[C@H]1C(=O)N2C(C(=O)O)=C(SCCN=CN)C[C@H]12 | inactive | 

Row | SMILES | Potency | activity change, negative = cytotoxicity
21 | NC(=O)c1ncn([C@@H]2O[C@H](CO)[C@@H](O)[C@H]2O)c1O | inactive | 
22 | O=C(O)CCCCCCCC(=O)O | inactive | 
23 | CN1CCN(C2=Nc3ccccc3Oc3ccc(Cl)cc32)CC1 | inactive | 
24 | CC(=O)[C@@]1(O)CC[C@H]2[C@@H]3CCC4=CC(=O)CC[C@]4(C)[C@H]3CC[C@@]21C | inactive | 
25 | CC(=O)OCC1=C(C(=O)O)N2C(=O)[C@@H](NC(=O)Cc3cccs3)[C@H]2SC1 | inactive | 
26 | CCn1cc(C(=O)O)c(=O)c2cc3c(cc21)OCO3 | inactive | 
27 | CN(C)CCOC(=O)COc1ccc(Cl)cc1 | inactive | 
28 | CN1C(=O)CC[C@H]1c1cccnc1 | inactive | 
29 | FC(F)(F)c1ccccc1-n1ccnc1 | inactive | 
30 | C[C@]12CCC(=O)C=C1CC[C@@H]1[C@@H]2CC[C@@]2(C)[C@H]1CC[C@]2(O)C(=O)CO | inactive | 
31 | Fc1ccc(C(c2ccc(F)cc2)N2CCN(C/C=C/c3ccccc3)CC2)cc1 | inactive | 
32 | CC(=O)Nc1nnc(S(N)(=O)=O)s1 | inactive | 
33 | CCOC(=O)C1=C(C)NC(C)=C(C(=O)OC)C1c1cccc(Cl)c1Cl (stereo not given) | inactive | 
34 | CN1CCN(CC(=O)N2c3ccccc3C(=O)Nc3cccnc32)CC1 |  | -1.15% [at 4.84 µM]
35 | Cc1scc2c1N(C(=O)CN1CCN(C)CC1)c1ccccc1NC2=O | inactive | 
36 | Cc1ccc(=O)n(-c2ccccc2)c1 | inactive | 
37 | CCCCCCCC/C=C\CCCCCCCC(=O)NCc1ccc(O)c(OC)c1 | inactive | 
38 | N[C@@H](COP(=O)(O)O)C(=O)O | inactive | 
39 | O=C1CC2(CCCC2)CC(=O)N1CCCCN1CCN(c2ncccn2)CC1 | inactive | 
40 | COCCc1ccc(OCC(O)CNC(C)C)cc1 (stereo not given) | inactive | 
